For 42 sequences, binding signal results are on record in PMC7819943, “Rice protein-binding microarrays: a tool to detect cis-acting elements near promoter regions in rice”.

Whole data set: some 68,000 sequences, median “fluorescence intensity (a.u.)” near 9,100, cut for the highest 2% near 16,000. This is one part of a sample in which the highest values are shown more often than they occur.

Chain of OsWRKY34 (Q0JBA9 entry or part of it): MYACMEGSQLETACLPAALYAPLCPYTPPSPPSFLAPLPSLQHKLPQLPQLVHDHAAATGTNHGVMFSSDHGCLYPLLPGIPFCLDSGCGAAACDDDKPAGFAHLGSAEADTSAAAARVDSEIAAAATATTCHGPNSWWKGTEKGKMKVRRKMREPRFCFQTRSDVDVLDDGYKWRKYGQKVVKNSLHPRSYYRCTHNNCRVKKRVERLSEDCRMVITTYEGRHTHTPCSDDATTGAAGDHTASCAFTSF

The test has as its target OsWRKY34 (Oryza sativa, UniProt Q0JBA9 1-250). Description: protein-binding microarray (RPBM); PBS, 2% BSA, 51.3 ng/ul salmon testes DNA, 50 uM zinc acetate, 200 nM TF, 25 C, 1 h; high values mean tight binding. The settings on record: protein: recombinant; tags: N-terminal polyhistidine and DsRed monomer fusion (pET32a); label: CyDye5-dUTP incorporated in the synthesized complementary strand; 3' TTTTT single-stranded linker to array surface; dsDNA, one strand shown. A digest of the protocol:
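The binding signal is fluorescence intensity per feature, in arbitrary units, read on an Axon 4000B scanner. Polyhistidine- and DsRed-tagged transcription factors (N-terminal fusions) from E. coli BL21-CodonPlus were purified on Ni–NTA and applied at 200 nM for 1 h at 25 °C to a double-stranded, BSA-blocked custom Agilent array in buffer with 50 µM zinc acetate.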
In the case of “CCCTCTCTCTATTTAAGCAAGCACATTCTCCTCTTCTTCTCGGAGTCACCTAGTGCAG”, the binding signal was 8240 fluorescence intensity (a.u.).
With “GCCTGCTGTTCCTTTTAGTTTCTCCAAGCTCCTGCCAACACGGAGTCACCTAGTGCAG”, the binding signal is 8320 fluorescence intensity (a.u.).
Take “ATCGACCCTTGCGCGGACTCCGCTCTCTTGTTGACCACCTCGGAGTCACCTAGTGCAG”: the binding signal was 14600 fluorescence intensity (a.u.).
As to “ACCCTCCACCCGCCACCGCCACCGCCGCCTTCGCCGCCGCCGGAGTCACCTAGTGCAG”, the binding signal was 9250 fluorescence intensity (a.u.).
In the case of “ACACTTGGCATTAATCTAATTTAACTTTTTTTTCTTTATCCGGAGTCACCTAGTGCAG”, the binding signal is 8440 fluorescence intensity (a.u.).
For “ATCTGTCAGTGCCACATCACCACCACACAACCGCAAAGAACGGAGTCACCTAGTGCAG”, the binding signal was 9250 fluorescence intensity (a.u.).
Turning to “CACATGCTTATACCGTTCGTGCTGGAGTTCCTGATCGATGCGGAGTCACCTAGTGCAG”, the binding signal is 8070 fluorescence intensity (a.u.).
For the sequence “ATGTTGACTCGTTTGCCTGTGTTCCTCTTGCTGCTATTCACGGAGTCACCTAGTGCAG”, the binding signal is 19200 fluorescence intensity (a.u.).
“GCTGTCGTCCCTGCTGTTCTTGGTGTGCTTCTTCACTGTCCGGAGTCACCTAGTGCAG”: the binding signal is 13600 fluorescence intensity (a.u.).
On to “CACCAGCATCCTCGCACGGTCGCGACCCCTCCCGCACCTCCGGAGTCACCTAGTGCAG”, for which the binding signal was 8200 fluorescence intensity (a.u.).
With “TTTTGCAAAGCATTCCTCGCGCTTTCAGCTAATTACGCATCGGAGTCACCTAGTGCAG”, the binding signal was 8500 fluorescence intensity (a.u.).
For “TGTATGATGCCTTTAACTTTTTAACCAACGTTTAATGTTTCGGAGTCACCTAGTGCAG”, the binding signal is 9010 fluorescence intensity (a.u.).
With “TCGAAATGTTTGACGCCGTTGACTTTTTAAGTATATGTTTCGGAGTCACCTAGTGCAG” the figure was 29200 fluorescence intensity (a.u.).
With “GGTGGTTTGAATTTGGTGTGGCGTTTTTCTTGGGCAGGGGCGGAGTCACCTAGTGCAG” the figure was 21500 fluorescence intensity (a.u.); with “TCACGTTCAACGTTTGACTGTTCGTCTTATTTAAAATTTTCGGAGTCACCTAGTGCAG”, 8400 fluorescence intensity (a.u.).
“GGAGGAGGTGGAGGCGCTGCTGGTGGTGGAGGCCGTGGTGCGGAGTCACCTAGTGCAG”: the binding signal is 8020 fluorescence intensity (a.u.).
With “CCTTTCCTAAGTCTCTGTTTTAACATCTCTATTGGGGCATCGGAGTCACCTAGTGCAG”, the binding signal is 8940 fluorescence intensity (a.u.).
“TTCCACGGTTTTCTTTTTTCGGTTTTTATCTTTTCTTTTTCGGAGTCACCTAGTGCAG”: the binding signal was 13200 fluorescence intensity (a.u.).
As for “CTCTCTCTGCTCGAGCCCGAGTAGCCCTCGTCGTCATTCTCGGAGTCACCTAGTGCAG”, the binding signal was 8950 fluorescence intensity (a.u.).
With “GTAAATCCGCTCCAATTGACTCTACCAACCCACCCGTGCTCGGAGTCACCTAGTGCAG” the figure was 9420 fluorescence intensity (a.u.); with “GTGTATGATGCCGTTGACTTTTTATCCAACGTTTGACCATCGGAGTCACCTAGTGCAG”, 38800 fluorescence intensity (a.u.); with “TAAAATTCTGTTCCGCCGCGTTTGCCCTCGTCAACTAATCCGGAGTCACCTAGTGCAG”, 9750 fluorescence intensity (a.u.).
With “TATTGGAACTATTACGACCACATGCTCTCTTCCTACTCTCCGGAGTCACCTAGTGCAG” the figure was 9770 fluorescence intensity (a.u.); with “GCGCGCCGCGCTCACGGGTGGGTCAAGGCAAGGGGAAGGGCGGAGTCACCTAGTGCAG”, 9400 fluorescence intensity (a.u.); with “TGCCTGTAGTGGCGGTTGGGGATGCGGATAAGGCGAGGGGCGGAGTCACCTAGTGCAG”, 14500 fluorescence intensity (a.u.).
With “TTCTTTTGTTGTGTGGGTGTATGTTTTGGTTATGTGCATTCGGAGTCACCTAGTGCAG” the figure was 8810 fluorescence intensity (a.u.).
As for “TTGGGGTTGGCGGGAATTAGGGTTTCGTTGGTGGGGTTTTCGGAGTCACCTAGTGCAG”, the binding signal was 25900 fluorescence intensity (a.u.).
On to “TCAGGCTCTCACTCGCGCTGCATGCCACACTGCTTCTTCTCGGAGTCACCTAGTGCAG”, for which the binding signal was 16400 fluorescence intensity (a.u.).
With “CGGCTAGGGACGGGGACGACGCCGGAGTGGGTGGGGAAGGCGGAGTCACCTAGTGCAG” the figure was 8680 fluorescence intensity (a.u.); with “TTTGCTCCACACCACACAACACACATTGTACGGCGTTGCTCGGAGTCACCTAGTGCAG”, 8210 fluorescence intensity (a.u.).
Consider “TTTTGGGGATAGATTTGCGCTTTTGGTGGGTGGGTTTGGGCGGAGTCACCTAGTGCAG”, for which the binding signal was 14200 fluorescence intensity (a.u.).
With “GCGAACCGCGAATACAATAGCCGGCGCCCCGCGCGTACACCGGAGTCACCTAGTGCAG” the figure was 8070 fluorescence intensity (a.u.); with “ATATACATGTGATAGCTTCGTCTCAAGATACATTGTCCTACGGAGTCACCTAGTGCAG”, 9500 fluorescence intensity (a.u.).
As for “TTAAATAAGACAAATGGTCAAACATGTGCTAAAAAGTCAACGGAGTCACCTAGTGCAG”, the binding signal was 10600 fluorescence intensity (a.u.).
In the case of “CGGAGTCGGTCAAGCTTAACCACTATTCCTTTCCGGATTGCGGAGTCACCTAGTGCAG”, the binding signal was 61500 fluorescence intensity (a.u.).
With “ATTATATGTCATTTGACTTTTCTCTTAGCTAAAGTTCTTTCGGAGTCACCTAGTGCAG”, the binding signal was 9800 fluorescence intensity (a.u.).
As for “ATATTTGACGACGTTGATTTTTTTTAAATATGTTTGACCGCGGAGTCACCTAGTGCAG”, the binding signal was 9090 fluorescence intensity (a.u.).
As to “ACGCCGTTGATTTTTTTAAACATATTTGACCGTTCGTCTTCGGAGTCACCTAGTGCAG”, the binding signal is 11400 fluorescence intensity (a.u.).
As to “GCCGCCATCCCCACCATCGCCGTCGCCGTCGCCTCGCCTCCGGAGTCACCTAGTGCAG”, the binding signal was 13300 fluorescence intensity (a.u.).
As for “ACCTCGGTAATAAAAGATGATCTAACGTAAAATTTATTATCGGAGTCACCTAGTGCAG”, the binding signal is 23300 fluorescence intensity (a.u.).
With “AATTCAAATTCATACTGTTCAAACAAAGTCATATAGAAAACGGAGTCACCTAGTGCAG” the figure was 28600 fluorescence intensity (a.u.).
With “TATTAAATCATTTAATTTTAGCTATTGTTTTTTATTTATTCGGAGTCACCTAGTGCAG” the figure was 9250 fluorescence intensity (a.u.).
